Screening data from PubChem.
Rows were chosen to be rich in hits. Some 1.9% of all compounds tested hit in one or more screens of this group.
RXFP1 agonist: qHTS Assay for Agonists of the Relaxin Receptor RXFP1; AID 2676, 2010; HEK293T-RXFP1 cAMP TR-FRET, 30 min; response scale: percent of porcine relaxin response, buffer zero; hit rate 0.3% among 370,000; Potency, µM (series often up to 57.5 µM), inactives show at the top dose activation, actives largely listed as activators; further: potency means the concentration at half of the fitted maximal effect; on the % scale 0 is the no-effect control and ±100 the full control effect; nearly all actives have a fitted effect of over 60% in size
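Agonist response is measured as cAMP accumulation in an RXFP1-transfected HEK293T line under PDE4 inhibition. Values are scaled between buffer-only and 29 nM porcine relaxin, and EC50s come from standard Hill equation fits.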
RXFP1 antagonist: qHTS Assay for Antagonists of the Relaxin Receptor RXFP1. Relaxin receptor 1 (Homo sapiens), Q9HBX9. HEK293-RXFP1, relaxin-stimulated cAMP HTRF, 30 min; stronger effect = lower value. activity change, negative = inhibition, % at 57.5 µM. hit rate 0.59% among 350,000. AID 1259400, 2018;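 active means activity change of -60% or lower, but not beyond a set lower limit; inconclusive means change between -60% and -40%, or beyond the set limit; inactive means change above -40%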; further: on the % scale 0 is the no-effect control and ±100 the full control effect
BRCA1 expr up: qHTS Assay to Identify Small Molecule Activators of BRCA1 Expression; AID 624202, 2012; Potency, µM (doses to about 46.1 µM), without a hit: top-dose activation, most hits filed as activators; hit rate 1.1% among 380,000; MCF7-BRCA1-FFLuc reporter, luminescence, 48 h; response scale: scaled: vehicle 0%, 10 µM genistein 100%; further: potency means the concentration at half of the fitted maximal effect; nearly all actives have a fitted effect of over 80% in size
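Luminescence from a BRCA1-driven firefly luciferase in MCF7 cells was the read-out, taken 15 min after substrate addition following 48 h compound exposure at 37 °C. Data were normalized to a 10 microM genistein control and DMSO vehicle.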
IL2 activator: qHTS of IL-2 Activators. IL-2 activation reporter assay, cell-based qHTS; stimulated with anti-CD3/CD4/CD28 beads; in transgenic mouse T cells. activation, % (series mostly up to about 46 µM). hit rate 0.065% among 360,000. AID 652025, 2013; in the data active means activation above about 50%; inconclusive means mostly about 30% to 49%; further: 0% is about no effect
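Readout: EGFP and DsRed signals by fluorescent plate cytometry. Unstimulated transgenic mouse T cells received compound 60 min before antibody-bead stimulation, then incubated 18 h at 37 degrees C.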
Giardia kill: Small Molecules that selectively kill Giardia lamblia: qHTS; hit rate 0.15% among 340,000; activity change, % at 7.66 µM, hits read low; Giardia lamblia trophozoite viability; AID 540267, 2011; in the data active means activity change below about -80%; inconclusive means between about -30% and that limit;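 further: parasites exposed to compound for two days anaerobically before the ATP read; on the % scale 0 is the no-effect control and ±100 the full control effect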
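Anaerobic 48 hrs incubation at 37 deg C of 100 trophozoites/well with test compounds; ATPLite 1-Step luminescence, 15-30 min RT, reports cellular ATP as viability.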
NPSR antag: qHTS Assay for Antagonists of the Neuropeptide S Receptor: cAMP Signal Transduction; Q6W5P4; CHO-NPSR cells, cAMP TR-FRET, antagonist mode; hit rate 1% among 220,000; Potency, µM (series often up to 38.3 µM), for the others: at the top dose activity change, negative = inhibition, actives largely listed as inhibitors; further: potency means the concentration at half of the fitted maximal effect; on the % scale 0 is the no-effect control and ±100 the full control effect; nearly all actives have a fitted effect of over 50% in size
Target sequence (Q6W5P4 whole entry, looked up): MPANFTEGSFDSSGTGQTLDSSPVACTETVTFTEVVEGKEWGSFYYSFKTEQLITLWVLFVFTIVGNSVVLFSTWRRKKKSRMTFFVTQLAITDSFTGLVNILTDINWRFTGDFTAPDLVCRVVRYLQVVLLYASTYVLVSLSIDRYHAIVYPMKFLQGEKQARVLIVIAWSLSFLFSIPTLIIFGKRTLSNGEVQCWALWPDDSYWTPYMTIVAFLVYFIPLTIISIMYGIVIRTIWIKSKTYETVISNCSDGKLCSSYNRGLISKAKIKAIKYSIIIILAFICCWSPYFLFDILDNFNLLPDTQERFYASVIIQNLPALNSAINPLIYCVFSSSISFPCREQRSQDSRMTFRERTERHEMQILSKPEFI
* = called active by the depositor; [ ] = remark or other dose. Unless noted, the call rests on the fitted dose curve; in most records, active means well fitted curve in the direction sought with a large enough effect; inconclusive means small, poorly fitted or top-dose-only effect, or another doubt; inactive means no such curve, though single readings can be large; an effect the other way counts as inactive or inconclusive.

`Cc1ccc(C(C)C)c(OCc2ccc(C(=O)N/N=C/c3ccc(O)c(O)c3)cc2)c1` gave RXFP1 agonist -1.2%, RXFP1 antagonist -25.1, BRCA1 expr up -92.9%, IL2 activator -0.8, Giardia kill 9.3 and NPSR antag -35.6%.
O=C(Nc1nnc(C2=COCCO2)o1)c1ccc(Cl)cc1 was read as RXFP1 agonist -0.3%, RXFP1 antagonist -3.6, BRCA1 expr up -35.4%, IL2 activator -1.5, Giardia kill 5.1 and NPSR antag 7.0%.
CC(OC(=O)CNC(=O)c1ccccc1F)C(=O)Nc1nc(-c2ccccc2)cs1 (configuration not stated) was read as RXFP1 agonist 1.1%, RXFP1 antagonist -6.1, BRCA1 expr up 6.31µM*, IL2 activator -3.5, Giardia kill 16.7 and NPSR antag 8.6%.
Screening CC(=O)Nc1cnc(/C=C\CCCO)cn1 returned BRCA1 expr up 8.8% and IL2 activator -0.5.
For N#Cc1ccc(S(=O)(=O)N2CCN(c3nc(-c4ccccc4)nc4ccccc34)CC2)cc1 the results were BRCA1 expr up -7.7% and Giardia kill -17.1.
For CN(C)CCCN(C(=O)c1ccc2c(c1)OCCO2)c1nc2ccc(Cl)cc2s1 the results were RXFP1 agonist 0.5%.
`COc1cc(OC)cc(N(C(=O)c2snc(C(N)=O)c2N)C(C(=O)NCC2CCCO2)c2ccc(C)o2)c1` (configuration not stated) gave RXFP1 agonist 1.7%.
Screening Fc1cccc(Cl)c1CNCCSc1nnnn1-c1ccccc1 returned RXFP1 agonist -3.1% and RXFP1 antagonist -5.0.
COc1ccc(CNc2nc3ccccc3n2C)c(OC)c1 was read as RXFP1 agonist -0.3%, RXFP1 antagonist -18.6, BRCA1 expr up inconclusive, IL2 activator 0.5, Giardia kill -2.8 and NPSR antag 17.3%.
For O=C(CSCc1cccc(F)c1)NCc1ccccc1 the results were RXFP1 agonist 0.2%, RXFP1 antagonist 11.1, BRCA1 expr up 11.2µM*, IL2 activator 0.9, Giardia kill -9.0 and NPSR antag 6.4%.
Screening CC(NC(=O)Nc1nnc(C(F)(F)F)s1)(C(F)(F)F)C(F)(F)F returned RXFP1 agonist 2.3%, RXFP1 antagonist -7.7, BRCA1 expr up -79.7%, IL2 activator -0.8, Giardia kill 4.4 and NPSR antag 10µM*.
For C/C(=N\OCC(=O)Nc1ccccc1C(=O)O)c1cccs1 the results were RXFP1 agonist -1.9%, RXFP1 antagonist 0.5, BRCA1 expr up 11.2µM*, IL2 activator 0.2, Giardia kill 5.2 and NPSR antag -20.1%.
Screening Cc1ccc(-c2cc(N)n(-c3ccc(F)cc3)n2)cc1 returned RXFP1 agonist -0.6%, RXFP1 antagonist 0.1, BRCA1 expr up 5.01µM*, IL2 activator 0.6, Giardia kill 3.1 and NPSR antag -0.5%.
Screening COC(=O)/C=C\C(=O)OC returned RXFP1 antagonist -7.4.
For O=C(COc1cccnc1[N+](=O)[O-])Nc1ccc2c(c1)OC(F)(F)O2 the results were RXFP1 agonist 3.5%, RXFP1 antagonist 8.4, BRCA1 expr up 20.3%, IL2 activator 0.2, Giardia kill -84.1* and NPSR antag 1.4%.
`O=C1CSc2ccc(C(=O)O)cc2N1` gave RXFP1 agonist 0.0%, RXFP1 antagonist -76.8*, BRCA1 expr up -5.4%, IL2 activator -0.6, Giardia kill 2.1 and NPSR antag 12.5%.
For S=Cc1nc2ccccc2[nH]1 the results were BRCA1 expr up 14.4%.
Screening O=C(Nc1ccccc1)N1CC=C(c2ccc(F)cc2)CC1 returned RXFP1 agonist -1.6%, RXFP1 antagonist -1.4, BRCA1 expr up 3.98µM*, IL2 activator -0.1, Giardia kill -5.5 and NPSR antag -19.6%[46.1 µM].
For CCOC(=O)c1sc2nc(CC(=O)OC)nc(N3CCN(c4ccc(OC)cc4)CC3)c2c1C the results were RXFP1 agonist -2.0%, RXFP1 antagonist -18.1, BRCA1 expr up -33.7%, IL2 activator -2.6, Giardia kill 6.9 and NPSR antag 31.6µM*.
`O=C(Nc1cccc(Cl)c1N1CCOCC1)c1cc([N+](=O)[O-])ccc1N1CCOCC1` gave RXFP1 agonist -0.7%, RXFP1 antagonist -1.6, BRCA1 expr up -2.8%, IL2 activator -2.4 and Giardia kill -1.4.
For S=C(Nc1ccc(Br)cc1)Nc1ccc2c(c1)OCCO2 the results were RXFP1 agonist 1.4%, RXFP1 antagonist -3.2, BRCA1 expr up 11.2µM*, IL2 activator -2.6 and Giardia kill 4.8.
Screening COc1ccc(OC)c(/C=C2\Cc3ccccc3C2=O)c1 returned BRCA1 expr up 0.0%.
Brc1ccc(-c2nc(-c3ccncc3)no2)cc1 was read as RXFP1 agonist 6.6%, RXFP1 antagonist -10.6, BRCA1 expr up inconclusive, IL2 activator 0.6 and Giardia kill 18.3.
Screening COc1ccc(C2C(C#N)=C(N)OC3=C2C(=O)CC(C)(C)C3)cc1OC (configuration not stated) returned RXFP1 agonist -0.1%, RXFP1 antagonist -76.0*, BRCA1 expr up 11.8%, IL2 activator 0.0, Giardia kill 5.9 and NPSR antag -5.2%.
For O=S(=O)(c1cccc(Cl)c1)N1CCN(c2nc(-c3cccs3)nc3ccccc23)CC1 the results were BRCA1 expr up 0.0% and Giardia kill 11.1.
`Cc1ccc(NN2C(=O)C=C(c3ccc(Cl)cc3)C2=O)cc1` gave RXFP1 agonist 1.7%, RXFP1 antagonist -95.6*, BRCA1 expr up -95.8%, IL2 activator -6.5, Giardia kill -2.1 and NPSR antag 7.94µM*.
`Cc1ccc(C(=O)Nc2ccc3oc(-c4ccc(C(C)(C)C)cc4)nc3c2)cc1` gave RXFP1 agonist 4.9% and RXFP1 antagonist -6.4.
For CCC(CO)Nc1ccn2nc(-c3cc(OC)c(OC)c(OC)c3)cc2n1 (configuration not stated) the results were BRCA1 expr up -24.0% and IL2 activator -0.3.
